Shown are actives, neighbours in structure and some others; about 4.6% of the full set was active somewhere.
HCV inh = blocks hepatitis C virus; actives 3.4% (n = 340,000); Huh7.5.1 HCVcc-Cre infection, luciferase reporter, 44 h; Potency, µM (series often up to 41.8 µM), inactives show at the top dose activity change, negative = inhibition, hits mostly inhibitors; active = well fitted inhibition curve with a large enough effect; inconclusive = small, poorly fitted or top-dose-only effect, or another doubt; inactive = no such curve, though single readings can be large or run the other way
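A cell-based infection assay in which seeded cells (1,000 per well) receive test compound after 4 h, are inoculated with HCVcc-Cre at approximately 0.5 moi, and are incubated 44 h before luminescence detection.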
VACV mCherry inh = inhibitors of vaccinia virus infection (mCherry reporter signal); Potency, µM (top dose mostly 36.5 µM), for the others: top-dose activity change, negative = inhibition, usual class: inhibitors; Vaccinia virus mCherry reporter infection, fluorescence; AID 720579; actives 0.63% (n = 310,000); calls by dose curve; tested in A549 cells; note: nearly all actives have a fitted effect of over 35% in size
Vaccinia Venus = inhibitors of vaccinia virus (Venus reporter); Vaccinia virus Venus reporter expression, fluorescence; Potency, µM (series often up to 36.5 µM), for inactives: at the highest dose activity change, negative = inhibition, usual class: inhibitors; actives 0.46% (n = 330,000); calls by dose curve; tested in A549 cells; note: nearly all actives have a fitted effect of over 30% in size
MARV entry inh = Marburg virus entry inhibition; Potency, µM (top dose mostly 37.8 µM), for the others: top-dose activity change, negative = inhibition, most hits filed as inhibitors; Marburg virus pseudotyped entry inhibition, cell reporter; actives 1.8% (n = 300,000); calls by dose curve; tested in HEK293 cells
LASV entry inh = Lassa virus entry inhibition; Lassa virus pseudotype entry inhibition, cell reporter; Potency, µM (titrated, usually from 37.9 µM), for the others: at the highest dose activity change, negative = inhibition, usual class: inhibitors; actives 1.2% (n = 300,000); AID 540256; calls by dose curve; tested in HEK293 cells; note: nearly all actives have a fitted effect of over 50% in size
An asterisk follows results filed as active; i = inactive; ? = inconclusive; · = no result shown; ! = not active in a repeat; [ ] = another dose, or the depositor's remark. % is set by controls: 0 for no effect and ±100 for the full control effect; potency is the fitted concentration of half-maximal effect.

SMILES	HCV inh	VACV mCherry inh	Vaccinia Venus	MARV entry inh	LASV entry inh
Cc1cccc(NC(=O)c2sc(Cl)nc2C)c1C	3.5%	?	?	-3.3%	2.4%
Cc1ccccc1COn1nnc2ccc(S(=O)(=O)N3CCOCC3)cc21	5.6%	4.47µM*	7.94µM*	-3.6%	-18.6%[46.1 µM]
Cc1nn(CC(=O)NCCCN2CCCC2=O)c(C)c1[N+](=O)[O-]	23.4%	?	-21.4%	11.2µM*	?
CN(C)c1ccc(/C=C/c2ccnc3ccccc23)c(F)c1	·	i	14.6%	·	·
CC(NC(=O)c1ccc(Cl)c(S(=O)(=O)N2CCCCCC2)c1)c1cccnc1 (centres undefined)	12.6µM*	·	·	·	·
Cc1nn(-c2ccccc2)c(C)c1/C=N/NC(=O)c1cc(C(C)(C)C)[nH]n1	?	·	?	4.47µM*	?
CCc1nc(N)nc(N)c1-c1ccc(Cl)cc1	?	8.91µM*!	?	?	3.26µM*
CNC(=O)c1cc(-c2cccs2)on1	·	-26.5%	?	·	·
Cc1ccc(C(OCCN(C)C)c2cccc(C(F)(F)F)c2)cc1 (centres undefined)	?	-7.7%	-15.5%	20.6µM*	?
COc1ccc(-c2cc(=O)c3c(OC)c(OC)c(OC)c(OC)c3o2)cc1	10µM*	-17.8%	-9.9%	·	·
Cc1cccc(-c2nc(SCC(=O)Nc3cccc(C(F)(F)F)c3)n3[nH]c(=O)cc3n2)c1	·	i	-4.4%	·	-2.1%[46.1 µM]
CCOc1ccc(NS(=O)(=O)c2ccc(C(=O)NCc3ccncc3)cc2)cc1	7.08µM*	-3.0%	-23.4%	-19.4%	-9.5%[46.1 µM]
C=CCc1cc(Cl)ccc1OCCCNC(C)C	?	i	-6.0%	?	?
O=[N+]([O-])c1cc(/C=N/NC(=S)Nc2ccccc2Cl)ccc1Cl	?	?	?	8.91µM*	?
NC1=CC(=O)C(=O)c2ccccc21	?	14.1µM*	?	?	?
CN(C)c1nc(-c2ccccn2)nnc1-c1ccccc1	?	8.91µM*	?	?	?
COc1cc(/C=N/Nc2ccccc2[N+](=O)[O-])cc(OC)c1O	?	-18.4%	-8.4%	19.1%[46.1 µM]	·
COc1cccc(-c2noc(C3CCCN(C(=O)CC(C)(C)C)C3)n2)c1 (centres undefined)	10µM*	·	·	·	·
CC(=O)C1CCC2C3CCC4=CC(=O)C=CC4(C)C3C(=O)CC12C (centres undefined)	14.4%	i	-14.8%	-19.6%[46.1 µM]	1.3%[46.1 µM]
COc1ccc(N2CCN(S(=O)(=O)c3ccc(OC)c(C(=O)N4CCCCC4)c3)CC2)cc1	12.6µM*	2.4%	-5.5%	?	·
Cc1ccccc1CN1N=C(/C=C/c2ccccc2)CCC1=O	-22.6%	-16.4%	-12.4%	6.6%[14.2 µM]	7.94µM*
COc1ccc(C(C)=O)cc1COC(=O)c1c(C)noc1C	10µM*	·	·	?	-20.0%
CC(C)c1ccc(NC(=O)C2CCCCN2S(=O)(=O)c2ccccc2)cc1 (centres undefined)	22.4µM*	·	·	·	·
COCc1cc(C)n(CC(=O)Nc2ccc3c(c2)OCO3)c(=O)c1C#N	12.5%	-10.2%	-15.9%	11.4%[46.1 µM]	-1.8%[46.1 µM]
Nc1ccccc1-[n+]1c(-c2ccccc2)cc(-c2ccccc2)cc1-c1ccccc1	-6.1%	-25.0%	-16.9%	8.91µM*	?
SMILES	HCV inh	VACV mCherry inh	Vaccinia Venus	MARV entry inh	LASV entry inh
CC1Cc2ccccc2C[N+]1(C)CC(=O)c1cccc([N+](=O)[O-])c1 (centres undefined)	·	-0.2%	-11.3%	·	·
Cc1nn(S(=O)(=O)c2ccc(C(C)(C)C)cc2)c(C)c1S(=O)(=O)N1CCC(C)CC1	·	-14.3%	-10.2%	·	-0.7%[46.1 µM]
O=[N+]([O-])c1ccc(N2CCN(S(=O)(=O)Cc3ccccc3)CC2)cc1N1CCOCC1	-7.2%	-14.2%	-28.8%	?	12.6µM*
CC(C#N)Sc1ccc(S(=O)(=O)N2CCCC2)cn1 (centres undefined)	-1.4%	i	-8.2%	12.3%	13.3%
Cc1cc(C)c2c(CCl)cc(=O)oc2c1	4.4%	-20.0%	?	?	?
COc1ccc(/C=C2/CCC(CN3CCOCC3)C2=O)cc1 (centres undefined)	5.01µM*	i	4.6%	?	12.6µM*
CS(=O)(=O)NCCNc1ccc(Cl)cc1[N+](=O)[O-]	2.0%	-7.3%	-12.1%	·	·
Cc1cc(-n2c(C)cc(C(=O)CSc3ccccn3)c2C)no1	?	-13.9%	1.7%	?	-9.9%[46.1 µM]
CCN(CC)C(=O)c1sc2c(c1C)c(=O)n(Cc1ccccc1)c(=O)n2CC(=O)Nc1ccc(OC)cc1	·	-27.4%	-15.1%	·	-27.4%[46.1 µM]
CCc1cccc(C)c1NC(=O)CN1C(=O)C2(SCC(=O)N2c2cccc(F)c2)c2ccccc21 (centres undefined)	·	-5.1%	-13.9%	·	?
COc1ccc(CCCC(=O)NCc2ccccc2)cc1C	?	-23.3%	-26.6%	-26.5%	8.2µM*
Cc1ccc(C(=O)OCn2ncc(Cl)c(Cl)c2=O)cc1	2.51µM*	·	·	14.6µM*	23.1µM*
CC(=O)Nc1c(Br)cc2c(c1Br)C(=O)c1ccccc1-2	-24.7%	-0.3%	-9.8%	15.9%	10.8%
C=CCOC(=O)N[C@@H](c1coc2ccccc2c1=O)[C@@H](C)C=CCC(=O)OC	·	·	·	-3.2%[14.2 µM]	·
CC(NC(=O)c1ccc(N(C)C)cc1)C(c1cccs1)N1CCN(C)CC1 (centres undefined)	10µM*	i	-13.1%	-18.7%	24.9%
CCN(CC)c1ncnc2c1[nH]c1ccccc12	11.2µM*	·	?	?	-7.7%
CCCCC[n+]1ccn(C2=C([O-])c3ccccc3C(=O)/C2=N\S(=O)(=O)c2ccccc2)c1	?	?	?	22.4µM*	?
CN(C(=O)CSc1nnc(COc2ccccc2)o1)c1ccccc1	·	-0.8%	-7.6%	?	-20.5%[46.1 µM]
Cc1ccc(S(=O)(=O)NC(CC(C)C)C(=O)N2CCN(C/C=C/c3ccccc3)CC2)cc1 (centres undefined)	11.2µM*	·	·	·	·
COc1cc2c(c(OC)c1OC)CC(c1ccccc1)=C(c1ccccc1)CC2NC(=O)C(F)(F)F (centres undefined)	·	·	·	37.5%[14.2 µM]	?
Cc1c(CC(=O)NCc2ccccc2Cl)c(=O)oc2cc(O)ccc12	·	-0.7%	-7.4%	?	4.3%[46.1 µM]
Cc1cnc(SCC2CCCO2)nc1C1CCCN(C(=O)c2ccc(S(N)(=O)=O)cc2)C1 (centres undefined)	·	-14.6%	0.0%	·	·
Cn1c(=O)c2c(nc(NCCCN3CCOCC3)n2Cc2ccc(Cl)cc2)n(C)c1=O	-7.2%	·	·	-1.1%	-1.4%
CCOc1ccc(-c2nc3n(c(=O)c2C#N)CCCS3)cc1	?	·	-16.1%	?	7.08µM*
CC(C)CNC(=O)c1coc(=O)c(Br)c1	?	·	·	?	16.4µM*
O=C(NCc1cccnc1)c1cnn(-c2nccc(-c3cccs3)n2)c1C1CC1	·	-27.2%	-11.9%	·	·
CC1CCC/C=C/C(=O)c2c(O)cc(O)cc2CC(=O)O1 (centres undefined)	-36.2%	7.08µM*	?	·	·
Cc1cccc(-c2cc(C(=O)Nc3sc(C)c(C)c3C(N)=O)c3ccccc3n2)c1	-24.1%	i	-8.6%	?	-22.9%
